Assay outcomes: PubChem BioAssay, National Center for Advancing Translational Sciences (NCATS)
This is one part of a sample in which hits are shown more often than they occur.
PGK inhibitor: qHTS Assay to Find Inhibitors of Phosphoglycerate Kinase; PGK/GAPDH coupled, Kinase-Glo luminescence, 60 min; AID 602233, 2012; Potency, µM (highest dose often 57.5 µM), actives largely listed as inhibitors; actives 0.043% (n = 380,000); further: nearly all actives have a fitted effect of over 60% in size
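Luminescent ATP detection (Kinase-Glo Plus) follows a 60-minute room-temperature incubation, with wells lacking PGK as controls. Buffer: 100 mM TEA (pH 7.6), 5 mM MgCl2, 0.01% Tween-20. Coupling enzyme GAPDH (100 nM final) supplies unstable 1,3-BPG in-well.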
PI4K2A inh: qHTS for small molecular inhibitors of PI4K2A | Phosphatidylinositol 4-kinase type 2-alpha (Homo sapiens), Q9BTU6 | purified PI4K2A, ADP-Glo luminescence, 1 h; active compounds read low | activity change, negative = inhibition, % at 76.9 µM | actives 0.13% (n = 420,000); in the data active means activity change below about -50%; inconclusive means mostly about -30% to -49%
Target sequence (Q9BTU6 whole entry, looked up): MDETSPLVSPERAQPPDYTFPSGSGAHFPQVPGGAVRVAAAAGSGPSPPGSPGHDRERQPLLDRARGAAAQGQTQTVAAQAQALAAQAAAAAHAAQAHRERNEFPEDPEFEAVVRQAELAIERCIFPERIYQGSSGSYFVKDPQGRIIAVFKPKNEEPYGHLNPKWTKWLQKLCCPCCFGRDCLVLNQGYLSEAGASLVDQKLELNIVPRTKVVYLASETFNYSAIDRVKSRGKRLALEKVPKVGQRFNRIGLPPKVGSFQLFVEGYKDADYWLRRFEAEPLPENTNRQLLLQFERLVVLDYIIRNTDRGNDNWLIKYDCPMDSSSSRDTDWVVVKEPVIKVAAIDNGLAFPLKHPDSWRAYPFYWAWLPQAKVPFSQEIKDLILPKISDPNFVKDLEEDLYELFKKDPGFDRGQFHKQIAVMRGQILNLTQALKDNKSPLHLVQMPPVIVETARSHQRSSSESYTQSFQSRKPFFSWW
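In this quantitative HTS, ADP production by PI4K2A was quantified luminescently after 1 h at ambient temperature; 100 microM adenosine served as plate-quality control.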
Pin1 inh: qHTS Assay to Find Inhibitors of Pin1. Pin1 FP peptide displacement, HiFluor488, 10 min. Potency, µM (doses to about 115 µM), hits mostly inhibitors. actives 0.009% (n = 390,000); active means well fitted inhibition curve with a large enough effect in the polarisation, with a control signal flat, not every such curve was filed as active; inconclusive means small, poorly fitted or top-dose-only effect, or effect the other way, or a change in a side signal; inactive means no such curve, though single readings can be large or run the other way; the % refers to the polarisation
Target sequence (Q13526 whole entry, looked up): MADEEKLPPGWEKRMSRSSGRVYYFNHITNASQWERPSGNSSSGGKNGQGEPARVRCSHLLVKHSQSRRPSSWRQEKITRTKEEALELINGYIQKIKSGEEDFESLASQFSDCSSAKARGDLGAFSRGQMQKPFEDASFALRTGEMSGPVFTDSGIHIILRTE
PI5P4Ka inh: qHTS for Inhibitors of phosphatidylinositol 5-phosphate 4-kinase (PI5P4K); PI5P4Kalpha enzyme, ADP-Glo luminescence, 60 min; active compounds read low; max response, %; actives 1.2% (n = 330,000); active means max response of -50% or lower; inconclusive means between -30% and -50%; inactive means -30% or higher; further: value at the top dose of about 77 µM
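Single end-point luminescence (ADP-Glo) quantified ADP from PI5P4Kalpha turnover; ATP 5 microM final, 1 h at RT, 0.1% CHAPS and 0.28 mM EGTA in HEPES pH 7.4.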
Tb PFK block: qHTS Assay to Find Inhibitors of T. brucei phosphofructokinase. ATP-dependent 6-phosphofructokinase (Trypanosoma brucei brucei), O15648. T. brucei PFK, ADP-Glo luminescence. Potency, µM (doses to about 57.5 µM), usual class: inhibitors. actives 0.17% (n = 330,000). AID 485367, 2010; further: nearly all actives have a fitted effect of over 60% in size
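Activity is normalized to no-enzyme wells (full inhibition) and 1.25 nM enzyme wells (no inhibition). Reaction: 0.5 mM F6P, 0.1 mM ATP, 45 min RT, ADP-Glo luminescence; concentration-response curves fitted and classed by quality.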
Hits are given with their value; 0 = inactive; ? = inconclusive; - = no result shown. Unless noted, the call rests on the fitted dose curve; in most records, active means well fitted curve in the direction sought with a large enough effect; inconclusive means small, poorly fitted or top-dose-only effect, or another doubt; inactive means no such curve, though single readings can be large; an effect the other way counts as inactive or inconclusive.

SMILES	PGK inhibitor	PI4K2A inh	Pin1 inh	PI5P4Ka inh	Tb PFK block
CCOC(=O)c1cc2c(=Cc3ccc(N(C)C)cc3)c3ccccc3n2[n+]1C	0	-51.0	?	0	-
C=CCOc1ccc(-c2n[nH]c(=S)o2)cc1	0	0	0	-60	0
CC(C)(C)OC(=O)N1CCC(N[C@@H](Cc2ccccc2)C(=O)NCCc2c[nH]c3ccccc23)(C(=O)NC2CCCCC2)CC1	-	0	-	-	-
COc1ccc(C(=O)COC(=O)CCn2c(C)csc2=O)c(OC)c1	0	0	-	-65	-
CCCCCCCC/C=C\CCCCCCCC(=O)O	0	0	-	0	0
CCC1=NN2C(=N)/C(=C/c3cc(C)n(Cc4ccccc4)c3C)C(=O)N=C2S1	0	0	0	0	0
O=C1S/C(=C\C=C\c2ccco2)C(=O)N1c1ccccc1	0	0	0	-50	0
CC(C)(C)c1[nH]nc2c1C(c1ccoc1)C(C#N)=C(N)O2 (stereo not drawn)	0	0	0	0	0
CCc1ccc(C(=O)CSc2n[nH]c(C)n2)cc1	0	0	0	-57	0
S=c1[nH]nc(-c2cc3c(s2)-c2ccccc2CC3)o1	0	0	0	-88.5	0
N#CCC(N)=C(C#N)C#N	0	0	0	-76	0
O=C(c1cc(O)c(O)c([N+](=O)[O-])c1)c1ccccc1F	?	0	0	-66	0
O=C1CCc2cc(S(=O)(=O)Nc3ccncc3)ccc2N1	-	-	0	-	-
Nc1nonc1-c1nc2ccccc2n1CC(=O)Nc1ccccc1C(=O)O	0	0	0	-	-
CC[n+]1c(/C=C(\C)OC)sc2ccccc21	0	0	0	0	0
O=C(/C=C/c1ccc(Br)o1)OCc1nc2ccsc2c(=O)[nH]1	?	?	?	-67	?
Cc1ccc(NS(=O)(=O)c2cccc(F)c2)cc1C	-	-	0	-	-
CCc1ccc(S(=O)(=O)/N=C2\C=C(NS(=O)(=O)c3ccccc3)C(=O)c3ccccc32)cc1	0	-50.1	?	?	0
Cc1ccc(/C=C2/SC(=S)N(c3ccc(S(=O)(=O)Nc4nccs4)cc3)C2=O)cc1	0	0	0	-68.1	0
CCN(CC)C(=O)C1CN2CCc3cc(OC)c(OC)cc3C2CC1OC(C)=O (stereo not drawn)	-	0	-	-	-
O=C(O)Cc1ccc2sc(-c3ccccc3)nc2c1	0	-67.1	0	0	0
COC(=O)c1c(SCC(=O)NC2CCCCC2)[nH]c2ccccc2c1=O	0	0	0	-68	?
NS(=O)(=O)c1ccc(N/N=C/c2ccc(C(=O)O)cc2)c([N+](=O)[O-])c1	0	0	0	0	0
O=C(C1CCN(c2nc(-c3ccc(Br)cc3)cs2)CC1)N1CCOCC1	-	-	0	-	-
Cc1ccccc1NC(=O)N(C)[C@H]1C[C@H]2c3[nH]c4c(-c5ccc6c(c5)OCO6)cccc4c3CCN2C[C@H]1[C@H](C)O	-	0	-	-	-
SMILES	PGK inhibitor	PI4K2A inh	Pin1 inh	PI5P4Ka inh	Tb PFK block
CCOC(=O)c1sc(N2C(=O)C(O)=C(C(=O)c3ccco3)C2c2ccc(C)o2)nc1C (stereo not drawn)	0	0	0	0	0
C/C=C1\[C@H]2C=C(C)C[C@]1(N)c1ccc(=O)[nH]c1C2	-	0	-	-	-
COC(=O)c1sc(N2C(=O)C(O)=C(C(=O)c3ccc(C)o3)C2c2ccc([N+](=O)[O-])cc2)nc1C (stereo not drawn)	0	0	?	-82.9	0
O=c1cc(-c2ccccc2Cl)oc2c(NS(=O)(=O)c3cc(Cl)cc(Cl)c3O)ccc(O)c12	?	0	22.4µM	-89.0	0
COc1ccc(-n2c(COc3ccccc3)nnc2SCC(=O)Nc2ccccc2-c2ccccc2)cc1	-	0	-	-	-
COc1cc(/C=C/[N+](=O)[O-])ccc1OC(=O)c1cc2ccccc2oc1=O	0	0	?	-61	0
O=c1cc(O)n(C2CCCCCC2)c(=O)[nH]1	0	-51.3	0	0	0
COC(=O)[C@]12C[C@H](CC(=O)NCC34CC5CC(CC(C5)C3)C4)C(=O)N(Cc3ccco3)C1=C[C@H](C1CCCC1)O[C@@H]2C	-	0	-	-	-
Cc1ccc(C)n1-c1cccc(C(=O)O)c1	-	-	-	-	11µM
O=C(O)c1ccc(-c2ccc(/C=c3/sc4nc5ccccc5n4c3=O)o2)cc1Cl	10µM	0	?	-64	0
C/C(=N\NC(=O)c1ccc(C)cc1C)c1ccc2c(c1)OCO2	0	0	0	0	0
COc1ccc(C(=O)Nc2ccc3oc(-c4ccc(OC)cc4)nc3c2)cc1	0	0	0	-	-
O=C(Nc1cccc(NC(=O)c2ccco2)c1)c1cccc(Br)c1	0	0	0	0	0
CC(/C=C1\SC(=S)N(CCCC(=O)Nc2ccc(C(=O)O)c(O)c2)C1=O)=C\c1ccccc1	0	0	53.6µM	?	0
CC(=O)N1CCc2c1cccc2S(=O)(=O)NC(CC(C)C)C(=O)Nc1ccc(Cl)c(Cl)c1 (stereo not drawn)	-	0	-	-	-
CC(/C=C/c1ccco1)=N\NC(=O)c1cc(Cl)ccc1O	0	0	0	-80	?
COc1cccc(C2c3c(ncn(-c4ccncc4)c3=N)Oc3ccc4ccccc4c32)c1 (stereo not drawn)	-	-	0	-	-
CCOc1cc(/C=N/NC(=O)c2ccc(-c3csc(Nc4ccc(C)cc4)n3)cc2)ccc1OCC(=O)O	13µM	0	-	?	?
NC(Cc1ccc(O)c([N+](=O)[O-])c1)C(=O)O (stereo not drawn)	0	0	0	0	0
CSC1=NSC2=NC(=O)/C(=C\c3coc4ccccc4c3=O)C(=N)N12	0	0	?	-57	0
O=[N+]([O-])c1cc(S(=O)(=O)Nc2ccccc2)ccc1Nc1ccccc1	0	0	0	0	-
COc1ccc(-c2nnc3n2N=C(c2cccc([N+](=O)[O-])c2)CS3)cc1	-	0	-	-	-
O=C(O)CCCC[P+](c1ccccc1)(c1ccccc1)c1ccccc1	-	0	-	-	-
CCCCOC(=O)CC(CC(=O)OCCCC)(OC(C)=O)C(=O)OCCCC	-	0	-	-	-
CN(C)c1ccc(C=c2c3ccccc3n3c2c2ccccc2[n+]3C)cc1	0	0	0	-75.0	-
SMILES	PGK inhibitor	PI4K2A inh	Pin1 inh	PI5P4Ka inh	Tb PFK block
Cc1cccc(OC(=O)Nc2ccc(C(=O)O)c(O)c2)c1	0	0	-	-54.5	-
COC(=O)c1ccc(NC(=O)c2cccc(OC)c2)cc1	0	-51	0	0	?
O=C(/C=C/c1ccco1)c1ccc(NC(=O)C23CC4CC(CC(C4)C2)C3)cc1	0	0	0	-77	0
COC(=O)/C=C/C(=O)Nc1ccc(O)c(Cl)c1	0	0	0	-59	0
Oc1c(Br)cc(Br)cc1/C=N/Nc1ccc(Cl)nn1	0	0	0	0	0
NC(=O)c1cc[n+](CC2=C(C(=O)O)N3C(=O)[C@@H](NC(=O)C(c4ccccc4)S(=O)(=O)[O-])[C@H]3SC2)cc1 (stereo partly drawn)	1.1µM	?	?	-97	0
